Outcome data for 37 compounds are collected here from PubChem BioAssay AID1671192 (National Center for Advancing Translational Sciences (NCATS), 2021).

Molecules are shown by their SMILES. Results filed as inconclusive are left out. Active and inactive are the calls of the source. Calls follow the shape of the dose curve; as a rule, active = well fitted curve in the direction sought with a large enough effect; inconclusive = small, poorly fitted or top-dose-only effect, or another doubt; inactive = no such curve, though single readings can be large or run the other way.

Chain of Polyunsaturated fatty acid lipoxygenase ALOX15 (Homo sapiens) (P16050 whole entry, looked up): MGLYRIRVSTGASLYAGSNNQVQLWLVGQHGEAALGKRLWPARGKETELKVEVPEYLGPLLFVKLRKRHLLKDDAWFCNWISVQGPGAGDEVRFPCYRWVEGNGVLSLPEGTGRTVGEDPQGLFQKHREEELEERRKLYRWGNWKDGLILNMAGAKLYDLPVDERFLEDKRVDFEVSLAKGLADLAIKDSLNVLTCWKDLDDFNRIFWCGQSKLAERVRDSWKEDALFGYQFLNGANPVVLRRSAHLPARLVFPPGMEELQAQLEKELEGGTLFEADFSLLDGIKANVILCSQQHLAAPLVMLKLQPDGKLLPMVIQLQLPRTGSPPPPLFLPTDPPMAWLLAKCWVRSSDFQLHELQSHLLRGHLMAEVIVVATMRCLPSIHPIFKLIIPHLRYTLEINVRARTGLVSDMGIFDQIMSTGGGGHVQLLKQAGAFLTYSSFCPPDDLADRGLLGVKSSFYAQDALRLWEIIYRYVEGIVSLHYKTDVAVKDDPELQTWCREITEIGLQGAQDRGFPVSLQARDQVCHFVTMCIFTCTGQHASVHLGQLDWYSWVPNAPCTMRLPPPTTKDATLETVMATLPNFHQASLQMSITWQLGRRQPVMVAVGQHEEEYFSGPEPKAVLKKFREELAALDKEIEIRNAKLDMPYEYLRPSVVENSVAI

The target of this experiment is Polyunsaturated fatty acid lipoxygenase ALOX15 (Homo sapiens) (UniProt P16050). The experiment is described as follows: Counterscreen qHTS for inhibitors of human arachidonate 12S-lipoxygenase (ALOX12): ALOX15 Assay. The following applies: purified ALOX15 enzyme activity; series mostly up to 110 µM. In outline:
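Purified human ALOX15 (15hLO-1) at 40 nM in 25 mM HEPES, 0.01% Triton X-100, pH 7.5, preincubated with compound 15 min at RT. Then 50 uM arachidonic acid for 30 min; hydroperoxide detected by Fe-xylenol orange as the 573/405 nm absorbance ratio.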
For orientation: A counterscreen serves to expose hits that act by an unwanted route or on another target.
Take `Cc1cc(C(=O)N2CCOCC2)c2c(C3CCNCC3)noc2n1`: the outcome was inactive.
The value for `O=C(O)CCCC(=O)N1Cc2ccccc2CC2(CCCN(Cc3ccccn3)C2)C1` (configuration not stated) was “inactive”; that for `CN1CC(=O)N(C2CCNCC2)Cc2c(NC3CCCCCC3)ncnc21` was “inactive”.
The value for `O=Cc1ccccc1-c1ccc(O)cc1` was “inactive”; that for `CNCc1ccccc1-c1ccccc1` was “inactive”.
As for `C[S+](=O)([O-])N1Cc2ccccc2CC2(CCCCN2CC2CCNCC2)C1` (configuration not stated), the entry is “inactive”; as for `N#Cc1cccnc1-c1cccc(C(=O)O)c1`, “inactive”; as for `O=C1Nc2ccccc2C12CCN(Cc1ccccc1)C2` (configuration not stated), “inactive”.
Regarding `O=C1NCc2ccccc2CC12CCN(Cc1ccc(Br)s1)CC2`, the call was inactive.
Turning to `O=C1NCc2ccccc2CC12CCN(C/C=C/c1ccccc1)CC2`, the result was inactive.
As for `NCCC(=O)N1Cc2ccccc2CC2(CCCCN2CC2CCNCC2)C1` (configuration not stated), the entry is “inactive”; as for `NCC(=O)N1CCC2(CC1)CN(C(=O)c1ccc(Cl)cc1)CCO2`, “inactive”.
As for `O=C(c1ccccc1F)N1CCn2c(nnc2C2CCNCC2)C1`, the entry is “inactive”.
The value for `O=C1NCc2ccccc2CC12CCN(Cc1ccc(F)cc1)C2` (configuration not stated) was “inactive”; that for `CCOCCCNc1ncnc2c1CN(C1CCNCC1)C(=O)CN2C` was “inactive”.
For `CCc1ccccc1CN1CCCC12Cc1ccccc1CNC2=O` (configuration not stated), the result was inactive.
As for `CN1CCC(C(=O)N2CCCC3(Cc4ccccc4CN3C(=O)c3ccccc3)C2)CC1` (configuration not stated), the entry is “inactive”.
As for `COc1ccc(-c2nc(C3CC3)nc3c2CN(C(=O)c2ccccc2OC)CC3)cc1`, the entry is “inactive”.
As for `CN1CC(=O)N(C2CCCNCC2)Cc2c(NCc3cccc(Cl)c3)ncnc21` (configuration not stated), the entry is “inactive”.
For the compound `NCc1ccc(-c2ccc(F)cc2)cc1`, the call was inactive.
Consider `O=C1NCc2ccccc2CC12CCN(Cc1cc(O)cc(O)c1)CC2`, for which the outcome was inactive.
The value for `O=C1NCc2ccccc2CC12CCN(Cc1cnc3ccccc3c1)CC2` was “inactive”.
Take `CCC(=O)N1Cc2ccccc2CC2(CCCCN2CC2CCNC2)C1` (configuration not stated): the compound was called inactive.
As for `CCC(=O)N1Cc2ccccc2CC2(CCN(CC3CCNCC3)CC2)C1`, the entry is “inactive”; as for `O=C1Nc2ccccc2CC12CN(CC1CCCC1)C2`, “inactive”.
The value for `CCN1CCCC2(Cc3ccccc3CN([S+](=O)([O-])c3ccccc3)C2)C1` (configuration not stated) was “inactive”.
The value for `O=Cc1cccc(-c2cncc(C(=O)O)c2)c1` was “inactive”; that for `COc1ccc(CN2CC3(C2)C(=O)Nc2ccccc23)cc1` was “inactive”.
As for `CN1CC(=O)N(C2CCCNC2)Cc2c(NCCc3ccccc3F)ncnc21` (configuration not stated), the result was inactive.
As for `CC(=O)NC1CC2(CCN(C(=O)Cc3c(C)noc3C)CC2)Oc2ccccc21` (configuration not stated), the entry is “inactive”; as for `CCc1nc2c(c(-c3ccc(OC)cc3)n1)CN([S+](=O)([O-])c1c(C)noc1C)CC2`, “inactive”; as for `O=C1c2ccccc2CN1C1CCN(Cc2ccsc2)CC1`, “inactive”.
As for `COc1ccc(-c2nc(C3CC3)nc3c2CN([S+](=O)([O-])c2ccccc2)CC3)cc1`, the call was inactive.
The value for `CC(=O)NCC(=O)N1Cc2ccccc2CC2(CCCN(CC3CCNC3)C2)C1` (configuration not stated) was “inactive”; that for `COc1ccc(NCCN2CCCC2)cc1` was “inactive”.
As for `Cc1ccc(C(=O)N2CCn3c(nnc3C3CCNCC3)C2)cc1`, the entry is “inactive”; as for `CC(C)[S+](=O)([O-])N1CCCC1c1nnc2n1CCNC2` (configuration not stated), “inactive”.
